Key:
Test in all cases: PBM binding z-score (relative to random genomic background probes); higher = stronger binding; sequences stand for … in GC…GCGATTGACAGCGTAGAATGAAGG
[1] = test system: FXR:RXRa (NR concentration 270 nM, RXRa partner concentration 90 nM)
In short: (§1)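 Binding z-scores were set against random background probes. The data came from custom Agilent 4×180K protein-binding microarrays carrying double-stranded probes with 34-nt variable regions, incubated 1 h with ligand-free nuclear receptor dimers. Partner-specific antibodies detected binding, and scanned fluorescence was regression-normalized.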

[2] = test system: LXRa:RXRa (NR concentration 270 nM, RXRa partner concentration 90 nM)
In short: as §1

[3] = test system: LXRa homodimer (NR concentration 270 nM)
In short: as §1

[4] = test system: LXRb:RXRa (NR concentration 270 nM, RXRa partner concentration 90 nM)
In short: as §1

[5] = test system: LXRb homodimer (NR concentration 270 nM)
In short: as §1

[6] = test system: PPARa:RXRa (NR concentration 270 nM, RXRa partner concentration 90 nM)
In short: as §1

[7] = test system: PPARg:RXRa (NR concentration 180 nM, RXRa partner concentration 90 nM)
In short: as §1

[8] = test system: PPARg:RXRa 270nM:90nM, anti-RXR (NR concentration 270 nM, RXRa partner concentration 90 nM)
In short: as §1

[9] = test system: PPARg:RXRa 30nM:10nM, anti-RXR (NR concentration 30 nM, RXRa partner concentration 10 nM)
In short: as §1

[10] = test system: PPARg:RXRa 90nM:30nM, anti-RXR (NR concentration 90 nM, RXRa partner concentration 30 nM)
In short: as §1

[11] = test system: PPARg:RXRa DBDmut IVT, anti-RXR (DBD mutation: RXRa K156A/R161A, NR concentration 270 nM, RXRa partner concentration 90 nM)
In short: as §1

[12] = test system: PPARg:RXRa IVT, anti-PPARg (NR concentration 270 nM, RXRa partner concentration 90 nM)
In short: as §1

[13] = test system: PPARg DBDmut:RXRa IVT, anti-PPARg (DBD mutation: PPARg1 K132A/R137A, NR concentration 270 nM, RXRa partner concentration 90 nM)
In short: as §1

[14] = test system: PPARg DBDmut IVT, anti-PPARg (DBD mutation: PPARg1 K132A/R137A, NR concentration 270 nM)
In short: as §1

[15] = test system: PPARg homodimer (NR concentration 180 nM)
In short: as §1

[16] = test system: PXR:RXRa (NR concentration 270 nM, RXRa partner concentration 90 nM)
In short: as §1

[17] = test system: PXR homodimer (NR concentration 270 nM)
In short: as §1

[18] = test system: RARa:RXR (NR concentration 270 nM, RXRa partner concentration 90 nM)
In short: as §1

[19] = test system: RARa homodimer (NR concentration 270 nM)
In short: as §1

[20] = test system: RARb:RXRa (NR concentration 270 nM, RXRa partner concentration 90 nM)
In short: as §1

Question: Which results are given for CGTCCAAGGTCTGCAGGTCAGTGAAAGCGACGTG?
Answer: PBM binding z-score [1]: 0.149; PBM binding z-score [2]: 0.12; PBM binding z-score [3]: -0.428; PBM binding z-score [4]: 0.0193; PBM binding z-score [5]: -1.21; PBM binding z-score [6]: 0.759; PBM binding z-score [7]: -0.32; PBM binding z-score [8]: 0.0368; PBM binding z-score [9]: -0.45; PBM binding z-score [10]: -0.257; PBM binding z-score [11]: 0.404; PBM binding z-score [12]: 0.652; PBM binding z-score [13]: -0.578; PBM binding z-score [14]: -0.887; PBM binding z-score [15]: 0.2; PBM binding z-score [16]: 0.243; PBM binding z-score [17]: -0.548; PBM binding z-score [18]: 0.466; PBM binding z-score [19]: -0.728; PBM binding z-score [20]: 2.16

Question: Which PBM binding z-score [1] does the source give for ACTACTAGTTGAGACGAGGGCAACCGATAGGTTG here?
Answer: 0.166

Question: What about the PBM binding z-score [2] of the same sequence?
Answer: -0.245

Question: What about the PBM binding z-score [3] of the same sequence?
Answer: -0.365

Question: What about the PBM binding z-score [4] of the same sequence?
Answer: -0.0617

Question: What about the PBM binding z-score [5] of the same sequence?
Answer: -0.193

Question: And the PBM binding z-score [6]?
Answer: 0.173

Question: What about the PBM binding z-score [7] of the same sequence?
Answer: 0.721

Question: What about the PBM binding z-score [8] of the same sequence?
Answer: 0.0309

Question: What about the PBM binding z-score [9] of the same sequence?
Answer: -0.149

Question: What about the PBM binding z-score [10] of the same sequence?
Answer: -0.0878

Question: And the PBM binding z-score [11]?
Answer: 0.0475

Question: And the PBM binding z-score [12]?
Answer: 0.419

Question: What about the PBM binding z-score [13] of the same sequence?
Answer: 0.298

Question: What about the PBM binding z-score [14] of the same sequence?
Answer: 0.0425

Question: And the PBM binding z-score [15]?
Answer: 0.265

Question: What about the PBM binding z-score [16] of the same sequence?
Answer: 1.22

Question: What about the PBM binding z-score [17] of the same sequence?
Answer: 0.4

Question: What about the PBM binding z-score [18] of the same sequence?
Answer: 0.775

Question: And the PBM binding z-score [19]?
Answer: 0.103

Question: And the PBM binding z-score [20]?
Answer: 0.93

Question: Which results are given for ATCGAAACGTCGAAGGTGAGTATACCCACCCGAA?
Answer: PBM binding z-score [1]: -0.17; PBM binding z-score [2]: -0.352; PBM binding z-score [3]: -0.345; PBM binding z-score [4]: -0.738; PBM binding z-score [5]: -0.334; PBM binding z-score [6]: -0.193; PBM binding z-score [7]: 0.676; PBM binding z-score [8]: -0.0479; PBM binding z-score [9]: 0.0501; PBM binding z-score [10]: -0.0142; PBM binding z-score [11]: -0.927; PBM binding z-score [12]: -0.0186; PBM binding z-score [13]: 0.59; PBM binding z-score [14]: 0.626; PBM binding z-score [15]: -0.242; PBM binding z-score [16]: -0.502; PBM binding z-score [17]: -0.249; PBM binding z-score [18]: -0.42; PBM binding z-score [19]: 0.0263; PBM binding z-score [20]: 0.237

Question: Which PBM binding z-score [1] does the source give for CGACCAAGGTGAACAAGGTCGTTGATTACTATTC here?
Answer: 1.09

Question: What about the PBM binding z-score [2] of the same sequence?
Answer: 1.16

Question: What about the PBM binding z-score [3] of the same sequence?
Answer: -0.248

Question: What about the PBM binding z-score [4] of the same sequence?
Answer: 1.83

Question: What about the PBM binding z-score [5] of the same sequence?
Answer: -0.531

Question: And the PBM binding z-score [6]?
Answer: 2.54

Question: What about the PBM binding z-score [7] of the same sequence?
Answer: 1.27

Question: What about the PBM binding z-score [8] of the same sequence?
Answer: 1.29

Question: What about the PBM binding z-score [9] of the same sequence?
Answer: -0.0265

Question: What about the PBM binding z-score [10] of the same sequence?
Answer: 0.643

Question: And the PBM binding z-score [11]?
Answer: 1.95

Question: What about the PBM binding z-score [12] of the same sequence?
Answer: 2.6

Question: What about the PBM binding z-score [13] of the same sequence?
Answer: -0.104

Question: What about the PBM binding z-score [14] of the same sequence?
Answer: -0.33

Question: And the PBM binding z-score [15]?
Answer: 0.615

Question: And the PBM binding z-score [16]?
Answer: 2.45

Question: What about the PBM binding z-score [17] of the same sequence?
Answer: 1.03

Question: What about the PBM binding z-score [18] of the same sequence?
Answer: 1.99

Question: And the PBM binding z-score [19]?
Answer: 0.125

Question: And the PBM binding z-score [20]?
Answer: 2.22

Reference: the supplement of paper PMC6555819
